# Assay outcomes: PubChem, National Center for Advancing Translational Sciences (NCATS)
# RORg inh: qHTS for inhibitors of ROR gamma transcriptional activity | Drosophila S2 Gal4-RORgamma UAS-luciferase reporter, 20 h | Potency, µM (doses to about 53.6 µM), for inactives: at the highest dose activity change, negative = inhibition, actives largely listed as inhibitors | hit rate 5.4% among 310,000 | AID 2551, 2010; note: potency is the fitted concentration of half-maximal effect; nearly all actives have a fitted effect of over 60% in size
# Target sequence (P51450 whole entry, looked up, the tested form may be a part): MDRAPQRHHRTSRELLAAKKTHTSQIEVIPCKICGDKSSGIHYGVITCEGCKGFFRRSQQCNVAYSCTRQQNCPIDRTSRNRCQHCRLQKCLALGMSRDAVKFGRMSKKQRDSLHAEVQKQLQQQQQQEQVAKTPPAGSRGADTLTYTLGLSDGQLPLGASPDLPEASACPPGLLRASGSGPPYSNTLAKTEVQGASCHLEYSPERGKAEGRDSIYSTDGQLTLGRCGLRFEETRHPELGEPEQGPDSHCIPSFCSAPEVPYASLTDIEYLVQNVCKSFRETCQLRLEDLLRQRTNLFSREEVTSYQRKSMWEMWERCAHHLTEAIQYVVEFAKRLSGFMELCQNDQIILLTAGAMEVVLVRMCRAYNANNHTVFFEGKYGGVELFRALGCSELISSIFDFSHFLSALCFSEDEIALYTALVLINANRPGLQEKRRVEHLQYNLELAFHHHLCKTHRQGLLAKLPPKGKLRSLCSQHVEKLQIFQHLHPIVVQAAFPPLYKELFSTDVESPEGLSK
#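 ROR gamma transcriptional activity was tracked as Gal4-UAS luciferase output in stably transfected Drosophila Schneider cells, with compound added 1 hr before 700 uM copper sulfate induction and a 20 hr ambient-temperature incubation.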
# DT40 TDP1 CPT: qHTS for Inhibitors of human tyrosyl-DNA phosphodiesterase 1 (TDP1): qHTS in cells in presence of CPT. chicken DT40 Tdp1-/-;hTDP1 cells + 20 nM CPT, ATP luminescence, 48 h. Potency, µM (doses to about 46.2 µM), for the others: top-dose activity change, negative = growth inhibition, hits mostly inhibitors. hit rate 12% among 420,000; note: potency is the fitted concentration of half-maximal effect; nearly all actives have a fitted effect of over 55% in size
#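 Chicken DT40 Tdp1-/- cells stably complemented with human TDP1 were seeded at 400 cells/well in medium containing 20 nM camptothecin, exposed to pin-transferred compounds, and grown at 37 °C for at least 48 hr. Viability was read as ATP luminescence.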
# VP16 counter: VP16 counterscreen qHTS for inhibitors of ROR gamma transcriptional activity; AID 2546, 2010; Potency, µM (titrated, usually from 53.6 µM), inactives show at the top dose activity, negative = inhibition, actives largely listed as inhibitors; Drosophila S2 Gal4-VP16 UAS-luciferase, luminescence, 20 h; hit rate 3.5% among 310,000;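 note: Gal4-VP16 expression switched on by copper sulfate through the metallothionein promoter; potency is the fitted concentration of half-maximal effect; nearly all actives have a fitted effect of over 50% in size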
# IL1B secr inh: qHTS for Inhibitors of Inflammasome Signaling: IL-1-beta AlphaLISA Primary Screen; THP-1 LPS/ATP IL-1B secretion, AlphaLISA, 16 h; active compounds read low; hit rate 4.7% among 360,000; activity change, % at 57.5 µM; AID 743279, 2014; in the data active = activity change below about -50%; inconclusive = mostly about -30% to -49%
#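 Secreted IL-1B measured by AlphaLISA bead assay after 16 h compound exposure of THP-1 cells; compounds (final up to 57.5 uM) added 1 h before LPS (250 ng/mL) and ATP (1.25 mM) stimulation; lower signal means less secretion.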
# LDHA block: qHTS assay for inhibitors of human lactate dehydrogenase | L-lactate dehydrogenase A chain (Homo sapiens), P00338 | purified LDHA, NADH/diaphorase-resazurin fluorescence; active compounds read low | activity change, % (values are at about 110 or 230 µM) | hit rate 0.15% among 480,000 | AID 1347041, 2019; in the data active = activity change below about -30%; inconclusive = mostly about -25% to -30%;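 note: plate controls were DMSO wells for no effect and wells without enzyme for full effect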
#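 Resorufin fluorescence (ex540/em590), read at 0 and 20 min after diaphorase/resazurin addition, reports the NADH left after a 5 min room-temperature reaction of 2 nM human LDH5 with 0.06 mM NADH and 0.2 mM pyruvate.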
# TDP1 cell noCPT: qHTS for Inhibitors of human tyrosyl-DNA phosphodiesterase 1 (TDP1): qHTS in cells in absence of CPT | hit rate 15% among 420,000 | DT40 Tdp1-/- hTDP1 cells, no CPT, ATP luminescence, 48 h | Potency, µM (series often up to 46.2 µM), inactives show at the highest dose activity change, negative = growth inhibition, actives largely listed as inhibitors | AID 686978, 2013; note: potency is the fitted concentration of half-maximal effect; nearly all actives have a fitted effect of over 55% in size
#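 Seeded 400 DT40-hTDP1 cells/well (vehicle DMSO, no 20 nM CPT); pinned compounds; ≥48 hr at 37 °C; CellTiter-Glo luminescence as viability measure.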
# * hit, by the source's call; i = inactive; ? = inconclusive; / = no result shown; [ ] = remark or other dose. Shown are actives, neighbours in structure and some others; about 18% of the full set was active somewhere. Unless noted, calls come from the whole dose curve; as a rule, active = well fitted curve in the direction sought with a large enough effect; inconclusive = small, poorly fitted or top-dose-only effect, or another doubt; inactive = no such curve, though single readings can be large; an effect the other way counts as inactive or inconclusive. Unless noted, % is set by controls: 0 for no effect and ±100 for the full control effect.
SMILES,RORg inh,DT40 TDP1 CPT,VP16 counter,IL1B secr inh,LDHA block,TDP1 cell noCPT
COC(=O)c1ccc(NC(=O)c2ccccc2N(C)S(=O)(=O)c2ccccc2)cc1,21%,?,-14%,-19,0,21µM*
CCOC(=O)CSc1nnc(-c2c[nH]c3ccccc23)o1,-11%,16%,-19%,-93*,-9,7%
CCCn1c(=O)c(C(=O)NCCc2ccccc2)c(O)c2ccccc21,-73%,13µM*,?,38,2,?
CC(=O)Nc1cccc(NC(=O)/C=C/c2ccc(S(=O)(=O)N3CCOCC3)cc2)c1,/,?,/,?,-4,-25%
Clc1ccc(N2O[C@H]3C=C[C@@H]2C3)nc1,/,21µM*,/,?,16,?
CCCNC(=O)c1c2c(nc3ccccc13)C(=O)N(C1CCCCC1)C2,/,-3%,/,/,-3,-21%
CCn1c(=O)cc(SCC(=O)Nc2ccc(OC)c(OC)c2)c2ccccc21,26%,18µM*,?,?,1,23µM*
CCOC(=O)C1(CCOc2ccccc2)CCN(Cc2cccc(OC)c2)CC1,/,23µM*,/,-8,0,15µM*
Cc1cc(C)cc(N(CCC#N)C(=O)CSC2=Nc3ccccc3C3CC=NN23)c1 (stereo not drawn),-2%,21µM*,6%,-91*,-2,?
O=C(NCc1ccccc1)C(c1ccccc1)N(C(=O)c1csnn1)c1ccccc1 (stereo not drawn),-18%,?,5%,-8,-10,18µM*
CN(C)C(=O)CCc1ccc2c3c([nH]c2c1)[C@]1(CCC2CCCC2)[C@@H](C(=O)N2CCOCC2)C[C@H](CC(=O)NCC24CC5CC(CC(C5)C2)C4)C(=O)N1CC3,/,?,/,-27,-7,23µM*
S=C(Nc1ccccc1)N1CCn2c1nc1ccccc12,0.56µM*,-9%,5µM*,12,-6,-2%
Cc1ccc(NC(=O)CSc2nnc(CNC(=O)C34CC5CC(CC(C5)C3)C4)n2-c2ccc(F)cc2)cc1,?,16µM*,-9%,-13,-7,?
Cc1ccc(C)c(CN2C(=O)CSc3ccc(C(=O)N4CCCC4)cc32)c1,-23%,?,27%,-21,-10,?
Cc1ccc(C(=O)Nc2cccc(Oc3ccccc3)c2)o1,23%,18µM*,6%,-26,3,?
Cc1ccc(NC(=O)c2nc(S(C)(=O)=O)ncc2N(Cc2ccco2)Cc2ccco2)cc1C,/,?,/,/,-11,?
COc1cccc(NC(=O)CCc2c(C)c3ccc(C)cc3oc2=O)c1,/,/,/,/,-2,/
COc1ccc(CCNC(=O)CCSc2nc(Cl)nc3nc[nH]c23)cc1,/,/,/,/,-1,/
Cc1nonc1NC(=O)CSc1nc(C23CC4CC(CC(C4)C2)C3)nc2ccccc12,7%,?,0%,-90*,-6,?
O=C(CN1C(=O)S/C(=C/C=C/c2ccccc2)C1=O)Nc1ccc(C(=O)O)cc1,12%,0%,4%,-24,-9,-21%
CCOC(=O)c1cc(OC(C)C(=O)NC(C)c2ccccc2)cc(C(=O)OCC)c1 (stereo not drawn),/,/,/,/,1,/
CCCCCC(=O)N/N=C/c1cccc(Cl)c1,/,/,/,/,-1,/
O=C(Nc1ccccc1Br)c1cc(C2CC2)nn1-c1ccccc1,/,/,/,/,-7,/
COc1ccc(-n2ccn(CC(=O)Nc3ccccc3C)c2=O)cc1,/,/,/,/,-11,/
CC(C)c1ccc(NCCC(=O)c2ccc(Br)cc2)cc1,3%,-19%,-1%,14,-6,-20%
SMILES,RORg inh,DT40 TDP1 CPT,VP16 counter,IL1B secr inh,LDHA block,TDP1 cell noCPT
Cn1c(-c2ccc(F)cc2)cnc1NCc1ccc(C#N)cc1,-10%[10 µM],?,1%,-15,-12,16µM*
COC(=O)c1ccc(Cl)c(NC(=O)CN(c2ccccc2)S(=O)(=O)c2ccc(OC)cc2)c1,?,?,-9%,12,-3,16µM*
CCOC(=O)CNC(=O)c1cc(-c2ccc(C)s2)nc2ccccc12,/,/,/,/,12,/
CCCC1=[N+](CC(C)=O)CCn2c(C)ccc21,-22%,3.3µM*,-1%,-1,2,2.3µM*
Cc1ccc(NS(=O)(=O)c2cc(NC(=O)c3ccc4c(c3)NC(=O)CS4)ccc2Cl)c(C)c1,?,?,1%,?,-1,26µM*
N#C/C(=C/c1ccco1)C(=O)NC1CC1,/,/,/,/,-2,/
Cc1cc(C(=O)N/N=C/C=C/c2ccccc2[N+](=O)[O-])c(C)o1,?,-5%,?,-24,3,-29%
CN(C)CCNC(=O)CN1CCN(C(C(=O)O)c2c[nH]c3cc(Br)ccc23)CC1 (stereo not drawn),/,/,/,/,4,/
CCOc1ccc(/C=N/OCc2c(Cl)cccc2Cl)cc1OC,/,/,/,/,0,/
Oc1ccc(NCc2ccc(OCc3ccccc3)cc2)cc1,?,6.5µM*,-28%,60,8,12µM*
Cc1ccsc1C1C(C(=O)O)c2ccccc2C(=O)N1C (stereo not drawn),16%,0%,-5%,-5,1,-18%
Cn1c2ccccc2c2cc(/C=N/NC(=O)c3ccc(N)cc3)ccc21,-3%,?,-19%,?,-1,18µM*
COc1ccccc1/C=C/c1nc2ccccc2[nH]1,/,?,/,/,-5,14µM*
CN1CCN(c2ccc(C(=O)c3cn(-c4ccc(F)c(Cl)c4)nn3)cc2)CC1,5%,?,-12%,10,-4,16µM*
CN(C)c1cc(CNC(=O)/C=C/c2ccc(F)cc2)ccn1,/,/,/,/,6,/
